# According to PubChem BioAssay (NCI):
# Compounds without any hit were thinned out: in the full panel of roughly 83,000, 20% have a hit.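 Step 1: grow cells in 96-well plates. Step 2: add test compound at a single concentration. Step 3: incubate 48 h. Step 4: record percent growth.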 Active and inactive are the calls of the source. Rule for the calls: active = growth percent below 10; inactive = the rest.
# Tested on: COLO 205 colon
# Test: NCI-60 one-dose screen, 48 h (100 = growth as untreated, 0 = no growth, -100 = all killed)
# Settings: 10 µM unless noted
row,Structure (SMILES),growth
1,C[PH+](c1nc2ccccc2nc1[PH+](C)C(C)(C)C)C(C)(C)C.C[PH+](c1nc2ccccc2nc1[PH+](C)C(C)(C)C)C(C)(C)C.[Au+].[Cl-] (stereo unspecified),-100% (active)
2,CN(C)CCNC(=O)c1cc2c3cc(Cl)ccc3[nH]c2c2ncccc12,-17.9% (active)
3,CNC(=O)c1ccccc1Oc1nc(Nc2cc(OC)c(OC)c(OC)c2)ncc1Br,-12.6% (active)
4,O=C(c1ccccc1)c1ccc(C2CCCCC2)cc1,101% (inactive)
5,CCCCCCCC[C@@H]1N[C@@H](C(=O)OC)Cc2c1[nH]c1ccccc21,113% (inactive)
6,Cc1cc(N2CCCCC2)cc(C)c1-c1csc(NC(=O)c2ccncc2)n1,60.6% (inactive)
7,Cc1nc2sc(C(=O)Nc3ccc(Br)cc3)c(N)c2cc1C(O)c1ccccc1 (stereo unspecified),64.5% (inactive)
8,CCN(CC)CC(O)COc1c(Br)c(Br)c(Br)c2c1OC(C)(C)C2 (stereo unspecified),67.7% (inactive)
9,Cc1cccc(CNc2c3ccccc3nc3ccccc23)c1,-16.2% (active)
10,Fc1cc2c(cc1Cl)N(c1ncnc3ccc(-c4ccc5n[nH]nc5c4)cc13)CC2,109% (inactive)
11,CC/C(=C(/c1ccc(Cl)cc1)c1ccc(OCCN(C)C)cc1)c1ccc(Cl)cc1,-16.1% (active)
12,Cn1cc(-c2nonc2-c2cn(C)c3ccccc23)c2ccccc21,-34% (active)
13,COC12C=C/C(=C(/C(=O)OCc3ccncc3)C(=O)CCCCCCCCC3(OC)C=C/C(=C(/C(=O)OCc4ccncc4)C(=O)CCCCCCCC1)O3)O2,-25% (active)
14,COc1cc2ncnc(Nc3ccc(F)c(Cl)c3)c2cc1OCC(=O)N1CCN(c2ccccc2)CC1,112% (inactive)
15,COc1ccc(/C=C(\C#N)n2nnc3cc(Cl)ccc32)cc1,-13.2% (active)
16,COc1ccc(C(=O)/C=C/c2c(C(F)(F)F)nc3ccccn23)cc1OC,-1.6% (active)
17,CCN(C)S(=O)(=O)Nc1cccc(Nc2ncnc3cc(NC(=O)CCl)ccc23)c1Cl,-33.9% (active)
18,Cc1c2cnccc2c(C)c2c1c1cc(C#N)ccc1n2C,-37.2% (active)

row,Structure (SMILES),growth
1,CN(C)CC(C)(C)C(=O)/C=C/c1ccccc1,-87% [25 µM] (active)
2,O=CN1N=C(c2cccc(Nc3ccnc4cc(Cl)ccc34)c2)CC1c1ccccc1 (stereo unspecified),-40.9% (active)
3,O=C(Nc1ccc(Oc2cccc(Cl)c2)c(Cl)c1)c1cnccn1,12.3% (inactive)
4,O=c1[nH]c(Cc2nc3ccccc3s2)nc2cc(Br)ccc12,88.3% (inactive)
5,C#CCNC(=O)[C@H](CC)[C@H]1CC[C@H](C)[C@H]([C@@H](C)[C@H](O)[C@H](C)C(=O)[C@H](CC)C2O[C@]3(C=CC(=O)[C@]4(CC[C@@](C)([C@H]5CC[C@](O)(CC)[C@H](C)O5)O4)O3)[C@H](C)C[C@@H]2C)O1 (stereo partly specified),10.8% (inactive)
6,O=C(Nc1ccc(Oc2cccc(F)c2)c(Cl)c1)c1cccnc1,22.7% (inactive)
7,CS(=O)(=O)Nc1cc(-c2ccc3ncnc(Nc4ccc5c(cnn5Cc5ccc(F)cc5)c4)c3c2)cnc1Cl,60.1% (inactive)
8,COC1=CC(c2ccc[nH]2)=N/C1=C\c1[nH]c(C)c(C)c1CCC(=O)OCc1ccccc1,-64.8% (active)
9,CC(C)(C)CC(C)(C)NC(=O)Nc1ncccc1OCc1ccccc1,105% (inactive)
10,Nc1nc2ccccc2c2c1S(=O)(=O)c1ccc(Cl)cc1C2=O,-18% (active)
11,CCOC(=O)C/C(=N\Nc1cc(=O)[nH]c2ccc(Br)cc12)C(=O)OCC,107% (inactive)
12,COc1cc(-c2csc(NC(=O)c3ccc(N4CCOCC4)c(C(F)(F)F)c3)n2)cc(OC)c1OC,18.9% (inactive)
13,Oc1c(Br)cc(Br)c2ccc(Cn3cc(-c4ccc(C(F)(F)F)cc4)nn3)nc12,59.7% (inactive)
14,C#CCOc1ccc2ncnc(Nc3ccc(NC(=O)C=C)cc3)c2c1,-57.6% (active)
15,CCn1cc(C(=O)O)c(=O)c2cc(F)c(N3CCN(CC(=O)Nc4ccc(S(=O)(=O)Nc5nccc(C)n5)cc4)C(C)C3)c(F)c21 (stereo unspecified),118% (inactive)
16,O=C(Nc1cccc(-c2ccc(N3CCOCC3)nn2)c1)Nc1cccc(C(F)(F)F)c1,81% (inactive)
17,CSc1nc2ncc([N+](=O)[O-])c(=O)n2[nH]1,119% (inactive)
18,COc1cc2ncnc(Nc3ccc(S(=O)(=O)Nc4cc(C)on4)cc3)c2cc1OCCCN1CCN(c2ccc(F)cc2)CC1,105% (inactive)
